Inconclusive results are not listed. The source made the active and inactive calls. Calls follow the shape of the dose curve; as a rule, active = well fitted inhibition curve with a large enough effect; inconclusive = small, poorly fitted or top-dose-only effect; inactive = flat fitted curve, though single readings scatter.

Holding throughout (test): qHTS profiling for inhibitors of Plasmodium falciparum proliferation (AID 504749); also: nearly all actives have a fitted effect of over 60% in size
What all share (conditions): P. falciparum in erythrocytes, SYBR Green DNA, 72 h; series mostly up to 28.7 µM
(In qHTS, concentration-response curves come from the screen itself.)

The test system of experiment [1] is ICS. The method in brief:
(§1)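 Quantitative HTS: compounds pinned into medium, infected erythrocytes added (0.3% parasitemia, 2.5% hematocrit), 72 h culture at 37 C under 5% CO2. Saponin/Triton lysis with SYBR Green I, overnight RT, then fluorescence read.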

The test system of experiment [2] is JCK. The method in brief:
as §1

Experiment [3] concerns PAD. The method in brief: as §1
For experiment [4], the system named is PC15. The method in brief:
as §1

The test system of experiment [5] is PC49. The method in brief: as §1
Experiment [6] concerns N140. The method in brief: as §1
Experiment [7] has as its system P94_40. The method in brief: as §1
The test system of experiment [8] is PC26. The method in brief:
as §1

Experiment [9] deals with SC27B. The method in brief:
as §1

Experiment [10] deals with P93_24. The method in brief:
as §1
Potency is read from the fitted curve at half-maximal effect.

In the case of `CN(C)CCN1C(=O)c2ccccc2N(C)c2ccccc21`, the Potency result in experiment [1], in experiment [2], in experiment [3] and in experiment [4] was “inactive” each time.

Consider `CN1CCN(C2=Nc3ccccc3Sc3ccc(Cl)cc32)CC1`, for which the Potency in [1] was 11.2 µM (active). The Potency result in experiment [2], in experiment [4] and in experiment [5] was “inactive” throughout.

For the compound `OC1C(O)C(O)C(O)C(O)C1O` (stereo not given), the Potency result in experiment [1], in experiment [2], in experiment [6], in experiment [7], in experiment [3] and in experiment [4] was “inactive” throughout. Moreover, the Potency result in [8], in [5] and in [9] was “inactive” in each case.

For `CC(=O)N[C@@H](CCC(=O)O)C(=O)O`, the Potency result in experiment [1], in [2], in [6], in [10], in experiment [3] and in experiment [4] was “inactive” in each case. The Potency result in [8], in [5] and in experiment [9] was “inactive” throughout.

Consider `CCCCCN=C(N)N/N=C/c1c[nH]c2ccc(OC)cc12`, for which the Potency in [1] is 1.26 µM (active); in experiment [6], 4.47 µM (active); in experiment [10], 3.16 µM (active); in experiment [7] it was 2.82 µM (active); in experiment [3], 6.31 µM (active); in [4], 5.62 µM (active). In addition, the Potency in experiment [8] was 12 µM (active); in [9], 12.6 µM (active).

For the compound `CN1CCc2cccc3c2[C@H]1Cc1ccc(O)c(O)c1-3`, the Potency in experiment [1] was 2.82 µM (active); in experiment [6], 10 µM (active); in [10], 7.94 µM (active); in experiment [7], 3.98 µM (active); in [3] it was 11.2 µM (active); in [4], 8.91 µM (active). Also, the Potency in [8] was 15.1 µM (active).

Consider `COc1ccc(C(=O)c2ccccc2O)c(O)c1`, for which the Potency in [1] is 2.51 µM (active). For the same compound, the Potency result in experiment [10], in experiment [4] and in experiment [5] was “inactive” each time.

As for `CN1CCN(CCC(=O)N2c3ccccc3Sc3ccc(C(F)(F)F)cc32)CC1`, in experiment [1], the Potency was 7.08 µM (active). For the same compound, the Potency entry in experiment [2], in experiment [7] and in experiment [9] was “inactive” each time.

As for `CC(C)NCC(O)c1ccc2ccccc2c1` (stereo not given), the Potency in experiment [1] is 2 µM (active); in [6], 4.47 µM (active); in experiment [10], 8.91 µM (active); in [7], 5.01 µM (active); in experiment [3], 3.98 µM (active); in [4], 7.94 µM (active). The Potency was 7.57 µM (active) in experiment [8] and 8.91 µM (active) in experiment [9].

`CC(C)(Cc1c[nH]c2ccccc12)NCC(O)COc1ccccc1C#N` (stereo not given): the Potency in experiment [1] and in experiment [7] was 11.2 µM (active) each time. For the same compound, the Potency entry in experiment [2], in experiment [8] and in experiment [5] was “inactive” in each case.

On to `O=C(NC1CCN(CCc2c[nH]c3ccccc23)CC1)c1ccccc1`, for which the Potency in [1] is 8.91 µM (active). Moreover, the Potency entry in experiment [2], in [6], in experiment [3] and in experiment [9] was “inactive” throughout.

Turning to `CC(=O)O[C@]1(C(C)=O)CC[C@H]2[C@@H]3C=C(Cl)C4=CC(=O)CC[C@]4(C)[C@H]3CC[C@@]21C`, the Potency in [1] was 10 µM (active); in experiment [10], 11.2 µM (active); in [7], 11.2 µM (active); in [8], 13.5 µM (active); in [9] it was 8.91 µM (active). The Potency entry in [2] and in experiment [5] was “inactive” each time.

With `Clc1cccc(C(c2ccc3nc[nH]c3c2)n2ccnc2)c1` (stereo not given), the Potency in experiment [1] is 5.62 µM (active); in [6], 10 µM (active); in [10], 7.08 µM (active); in experiment [4] it was 12.6 µM (active); in [9] it was 10 µM (active). For the same compound, the Potency entry in experiment [2] and in experiment [5] was “inactive” in each case.

Consider `NC(=O)C1(N2CCCCC2)CCN(CCCC(=O)c2ccc(F)cc2)CC1`, for which the Potency result in experiment [1], in experiment [2], in experiment [6], in [7], in experiment [3] and in experiment [4] was “inactive” in each case. Moreover, the Potency entry in experiment [8], in experiment [5] and in experiment [9] was “inactive” throughout.

For `CCc1ccc(C(=O)C(C)CN2CCCCC2)cc1` (stereo not given), the Potency entry in experiment [1], in experiment [2], in experiment [6], in experiment [7], in experiment [3] and in experiment [4] was “inactive” throughout. Also, the Potency result in experiment [8], in [5] and in experiment [9] was “inactive” in each case.

Regarding `C#C[C@]1(O)CC[C@H]2[C@@H]3CCC4=CC(=O)CC[C@@H]4[C@H]3CC[C@@]21CC`, the Potency result in experiment [2], in experiment [6], in experiment [10], in experiment [7], in experiment [3] and in experiment [4] was “inactive” in each case. Also, the Potency result in experiment [8], in experiment [5] and in experiment [9] was “inactive” throughout.

Regarding `O=C(O)CCc1nc2ccccc2[nH]1`, the Potency entry in [1] and in experiment [4] was “inactive” in each case. In addition, in experiment [5], the Potency was 0.01 µM (active).

As for `Oc1c(Cl)cc(Cl)c(Cl)c1Cc1c(O)c(Cl)cc(Cl)c1Cl`, the Potency was 7.08 µM (active) in experiment [1], 8.91 µM (active) in [10], 8.91 µM (active) in experiment [5] and 10 µM (active) in experiment [9].

In the case of `CCCCCCCCNC(C)C(O)c1ccc(SC(C)C)cc1` (stereo not given), the Potency is 0.0891 µM (active) in [1]; 3.16 µM (active) in experiment [2]; 0.891 µM (active) in experiment [10]; 0.447 µM (active) in experiment [7]; 0.398 µM (active) in experiment [3]; 0.355 µM (active) in experiment [4]. The Potency in [8] is 0.849 µM (active); in experiment [5] it was 0.794 µM (active); in experiment [9], 1.12 µM (active).

As for `Cl/C(=C\n1cncn1)c1ccc(Cl)cc1Cl`, the Potency result in [2], in [6], in [10], in experiment [7], in [3] and in [4] was “inactive” throughout. The Potency result in [8], in [5] and in experiment [9] was “inactive” in each case.

`CC(C)(C)CC(C)(C)c1ccc(O)c(-n2nc3ccccc3n2)c1`: the Potency was 5.01 µM (active) in experiment [1], 10 µM (active) in experiment [10], 10 µM (active) in experiment [5] and 11.2 µM (active) in experiment [9]. Also, the Potency entry in experiment [2] and in [8] was “inactive” throughout.

In the case of `Cc1cc(CC(=O)O)c(C)n1-c1ccc(Cl)cc1`, in experiment [1], the Potency was 8.91 µM (active). Also, the Potency entry in [2] and in experiment [4] was “inactive” each time.

On to `CN1CCC[C@@H]1CCO[C@](C)(c1ccccc1)c1ccc(Cl)cc1`, for which, in [1], the Potency is 10 µM (active). The Potency entry in experiment [2], in [7], in [3], in [8] and in experiment [9] was “inactive” throughout.

`NS(=O)(=O)c1ccc(Cl)c(S(N)(=O)=O)c1`: the Potency entry in experiment [1], in experiment [2], in experiment [6], in [3], in experiment [4] and in [8] was “inactive” each time. In addition, the Potency result in experiment [5] and in experiment [9] was “inactive” in each case.

As for `CCCN(CCc1cccs1)[C@H]1CCc2c(O)cccc2C1`, the Potency in experiment [1] was 0.794 µM (active); in experiment [6], 3.16 µM (active); in [10], 6.31 µM (active); in [7] it was 4.47 µM (active); in experiment [3], 3.16 µM (active); in [4], 6.31 µM (active). Besides, the figures for the Potency in experiment [8], in experiment [5] and in [9] were 6.75 µM (active), 11.2 µM (active) and 4.47 µM (active), respectively.

For the compound `NC(N)=NN=C(/C=C/c1ccc([N+](=O)[O-])o1)/C=C/c1ccc([N+](=O)[O-])o1`, the Potency is 2 µM (active) in experiment [1]; 10 µM (active) in [6]; 12.6 µM (active) in [10]; 10 µM (active) in [3]; 11.2 µM (active) in experiment [5].

Take `COc1cc(O)c(C(=O)c2ccccc2)cc1S(=O)(=O)O`: the Potency in [1] was 3.55 µM (active). The Potency result in [2], in [5] and in experiment [9] was “inactive” in each case.

On to `N/C(=N\N=C\c1ccc(Cl)cc1)N/N=C/c1ccc(Cl)cc1`, for which the Potency in experiment [1] is 2.24 µM (active); in [9] it was 12.6 µM (active). Also, the Potency result in experiment [8] and in experiment [5] was “inactive” in each case.

As for `CNCCCCOc1ccccc1Cc1ccccc1`, the Potency in [1] is 11.2 µM (active); in experiment [5], 5.01 µM (active).

Consider `NCc1ccccc1Sc1ccccc1CO`, for which the Potency in experiment [1] was 8.91 µM (active). Besides, the Potency result in experiment [2], in experiment [5] and in [9] was “inactive” each time.

On to `O=S(c1cc(Cl)cc(Cl)c1O)c1cc(Cl)cc(Cl)c1O`, for which the Potency entry in experiment [1] and in experiment [4] was “inactive” each time. In addition, the Potency in [5] is 0.398 µM (active).

As for `CC(C)(C)NC[C@H](O)COc1nsnc1N1CCOCC1`, the Potency was 1.26 µM (active) in experiment [1]; 3.98 µM (active) in experiment [6]; 3.55 µM (active) in experiment [10]; 3.16 µM (active) in experiment [7]; 6.31 µM (active) in experiment [3]; 2.24 µM (active) in experiment [4]. Also, the Potency in experiment [8] was 12 µM (active); in experiment [9], 12.6 µM (active).

On to `Cc1cc2c(OCC(CNC(C)(C)C)OC(=O)c3ccccc3)cccc2[nH]1` (stereo not given), for which the Potency in experiment [1] was 8.91 µM (active). Further, the Potency entry in experiment [2], in experiment [3], in [4], in experiment [8], in experiment [5] and in experiment [9] was “inactive” throughout.

For the compound `CC(C)Nc1cccnc1N1CCN(C(=O)c2cc3cc(NS(C)(=O)=O)ccc3[nH]2)CC1`, the Potency in experiment [1] was 7.94 µM (active). The Potency entry in experiment [2], in experiment [6], in experiment [7], in [3], in experiment [4] and in experiment [8] was “inactive” in each case. Moreover, the Potency entry in experiment [5] and in experiment [9] was “inactive” each time.

`CN(CCCN1c2ccccc2CCc2ccccc21)CC(=O)c1ccc(Cl)cc1`: the Potency is 2 µM (active) in [1]; 7.94 µM (active) in experiment [6]; 11.2 µM (active) in experiment [10]; 8.91 µM (active) in [7]; 12.6 µM (active) in [3]; 10 µM (active) in experiment [4]. Moreover, the Potency in experiment [9] is 10 µM (active).

As for `O=C(CN1CCN(Cc2ccc3c(c2)OCO3)CC1)N1c2ccccc2Sc2ccccc21`, the Potency in experiment [1] is 10 µM (active); in experiment [10], 8.91 µM (active); in experiment [7], 8.91 µM (active); in experiment [3], 12.6 µM (active). Moreover, the Potency result in experiment [2] and in [5] was “inactive” each time.

Turning to `COc1cc([C@H]2Oc3cc([C@H]4Oc5cc(O)cc(O)c5C(=O)[C@@H]4O)ccc3O[C@@H]2CO)ccc1O`, the Potency in [1] is 8.91 µM (active). The Potency entry in experiment [2] and in [5] was “inactive” throughout.

Turning to `COc1ccc(C(=O)c2ccccc2)c(O)c1`, in experiment [1], the Potency was 2.82 µM (active). The Potency result in experiment [2], in experiment [7] and in [5] was “inactive” throughout.

On to `CCC(CC)(CC(=O)Nc1cccc(/C=C/c2nc(C3CCC3)cs2)c1)C(=O)O`, for which the Potency result in [2], in experiment [6], in [10], in experiment [7], in experiment [3] and in experiment [4] was “inactive” throughout. Besides, the Potency entry in experiment [8], in experiment [5] and in experiment [9] was “inactive” in each case.

The values are drawn from PubChem BioAssay (NCATS).
